Where “and” joins values, the source holds several entries; their conditions need not be identical. Identical values can stand only once. Among all 5,500 compounds or so, about 2,000 (36%) were called active. Inconclusive results (about 18%) are left out. Cut-off read from the data, not from the text of the source: active = normalized growth mostly below about 0.91 (no sharp cut-off); inconclusive = no clear call, values can overlap the other calls; inactive = mostly above about 0.92. Some of the results follow.
Assay: chemical genetic growth profiling, strain panel (AID 1159580);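 note: tested at 20 µM; growth read once vehicle control cultures reached saturation at 30 °C; 1 = growth at the plate median or of vehicle wells; lower values mean less growth of the strain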
Conditions: S. cerevisiae deletion strains, growth OD

Measured: normalized growth

NC[C@H](O)c1ccc(O)c(O)c1
inactive: locus YAL013W, strain DEP1, active compounds read low 1.01 | locus YAL021C, strain ccr4, active compounds read low 0.984 | locus YAL026C, strain drs2, active compounds read low 0.99 | locus YAL030W, strain snc1, active compounds read low 1.01 | locus YBL061C, strain skt5, active compounds read low 1.01 | locus YBR009C, strain hhf1, active compounds read low 1.01 | locus YBR021W, strain FUR4, active compounds read low 1.01 | locus YBR023C, strain chs3, active compounds read low 1.02 | locus YBR171W, strain sec66, active compounds read low 0.996 | locus YBR229C, strain ROT2, active compounds read low 1.01 | locus YBR231C, strain swc5, active compounds read low 0.984 | locus YBR279W, strain paf1, active compounds read low 1.02 | locus YCL011C, strain gbp2, active compounds read low 0.999 | locus YCL016C, strain dcc1, active compounds read low 1.02 | locus YCL029C, strain bik1, active compounds read low 1.01 | locus YCL061C, strain MRC1, active compounds read low 1.01 | locus YCL069W, strain vba3, active compounds read low 0.991 | locus YCR088W, strain abp1, active compounds read low 1.01 | locus YDL005C, strain med2, active compounds read low 1 | locus YDL035C, strain GPR1, active compounds read low 1.01 | locus YDL040C, strain nat1, active compounds read low 1.01 | locus YDL074C, strain BRE1, active compounds read low 0.986 | locus YDL101C, strain DUN1, active compounds read low 1.01 | locus YDL134C, strain PPH21, active compounds read low 1.02 | locus YDL185W, strain tfp1, active compounds read low 1.01 | locus YDL192W, strain arf1, active compounds read low 1.01 | locus YDR001C, strain nth1, active compounds read low 1 | locus YDR069C, strain doa4, active compounds read low 0.981 | locus YDR101C, strain arx1, active compounds read low 1 | locus YDR137W, strain rgp1, active compounds read low 1.06 | locus YDR150W, strain NUM1, active compounds read low 1 | locus YDR159W, strain sac3, active compounds read low 1.01 | locus YDR162C, strain NBP2, active compounds read low 1 | locus YDR195W, strain ref2 1.01 | locus YDR297W, strain sur2, active compounds read low 1.01 | locus YDR318W, strain mcm21, active compounds read low 1.03 | locus YDR334W, strain swr1, active compounds read low 0.984 | locus YDR335W, strain msn5, active compounds read low 0.999 | locus YDR388W, active compounds read low 1.02 | locus YDR392W, strain spt3, active compounds read low 0.987 | locus YDR502C, strain sam2, active compounds read low 1.02 | locus YEL003W, strain gim4, active compounds read low 0.986 | locus YEL037C, strain rad23, active compounds read low 0.986 | locus YEL061C, strain CIN8 (second series), active compounds read low 0.985 | locus YEL061C, strain CIN8, active compounds read low 1.01 | locus YER015W, strain faa2, active compounds read low 0.99 | locus YER016W, strain bim1, active compounds read low 1 | locus YER110C, active compounds read low 1.02 | locus YER111C, strain swi4, active compounds read low 0.98 | locus YER155C, strain BEM2 (second series), active compounds read low 1 | locus YER155C, strain BEM2, active compounds read low 1.02 | locus YER167W, strain BCK2, active compounds read low 1.02 | locus YFR010W, strain ubp6, active compounds read low 0.953 | locus YGL078C, strain dbp3, active compounds read low 1.01 | locus YGL086W, strain mad1, active compounds read low 0.991 | locus YGL167C, strain pmr1, active compounds read low 1 | locus YGL173C, strain kem1, active compounds read low 0.999 | locus YGL227W, strain vid30, active compounds read low 1 | locus YGL240W, strain doc1, active compounds read low 1.03 | locus YGL248W, strain PDE1, active compounds read low 1.01 | locus YGL253W, strain hxk2, active compounds read low 0.994 | locus YGR135W, strain pre9, active compounds read low 0.998 | locus YGR252W, strain gcn5, active compounds read low 0.958 | locus YHR013C, strain ard1, active compounds read low 1 | locus YHR027C, strain rpn1, active compounds read low 1 | locus YHR030C, strain SLT2, active compounds read low 1.01 and 0.962 | locus YHR079C, strain IRE1 (second series), active compounds read low 1.02 | locus YHR079C, strain IRE1, active compounds read low 0.953 | locus YHR094C, strain hxt1, active compounds read low 1.03 | locus YHR129C, strain ARP1, active compounds read low 0.999 | locus YHR142W, strain chs7, active compounds read low 0.978 | locus YHR200W, strain rpn10, active compounds read low 1.02 | locus YIL066C, strain RNR3, active compounds read low 1.01 | locus YIL073C, strain SPO22, active compounds read low 1.03 | locus YIL125W, strain kgd1, active compounds read low 1.01 | locus YIR030C, strain dcg1, active compounds read low 1.02 | locus YJL092W, strain hpr5, active compounds read low 1 | locus YJL095W, strain BCK1 (second series), active compounds read low 1.01 | locus YJL095W, strain BCK1, active compounds read low 0.994 and 0.971 | locus YJL115W, strain asf1, active compounds read low 1 | locus YJL129C, strain trk1, active compounds read low 0.952 | locus YJL134W, strain LCB3, active compounds read low 1.01 | locus YJL154C, strain vps35, active compounds read low 1 | locus YJL164C, strain tpk1, active compounds read low 1.01 | locus YJL166W, strain qcr8, active compounds read low 1.02 | locus YJL168C, strain set2, active compounds read low 1.02 | locus YJL187C, strain SWE1 (second series), active compounds read low 1.01 | locus YJL187C, strain SWE1, active compounds read low 0.999 | locus YJR043C, strain POL32, active compounds read low 1.02

From PubChem BioAssay AID1159580 (chemical genetic matrix, 2015)
